Assay results reported in the supplement of paper PMC10338343.
± gives the standard deviation. In all, about 8,200 sequences were measured (“pre-steady-state target cleavage rate”: median about 0.024, highest 2% from about 1.3 on). Many of the other results were omitted from the sample, so the highest values are more common in it than they were.

Tested on: MIWI (PIWIL1) piRISC loaded with L1MC piRNA (30 nt)
Assay: pre-steady-state target cleavage rate (min^-1); MIWI and MILI are mouse PIWI proteins and EfPiwi is from a freshwater sponge; tags in brackets are library labels; higher = faster piRNA-guided slicing of the target
Settings: guide: L1MC piRNA 5'p-UAACUAAAUACUAUGCAAGCUGUAGGUCCU
Summary of the method: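 A transcribed, DNA-blocked target RNA library […] was incubated at 33 °C for 0–8 or 0–960 min with 1 nM active affinity-purified piRISC carrying one synthetic guide, in HEPES–potassium acetate buffer with or without 500 nM GTSF1 partner protein. Uncleaved targets were then sequenced and normalised to depth and to weakly complementary targets. Data from three trials were pooled, with k3 capped at 0.0001 min^-1, and a burst-and-steady-state fit yielded the pre-steady-state cleavage rate.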

[1] = auxiliary factor: 500 nM mouse GTSF1
[2] = auxiliary factor: none (no GTSF1)
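Further: 1 nM active piRISC with 0.1 nM target library at 33 °C single turnover.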

| Sequence | pre-steady-state target cleavage rate [1] | pre-steady-state target cleavage rate [2] |
| --- | --- | --- |
| UCGACCUACAGCUUGCAUAGUAGUUUAGUUA | 0.574 ± 0.031 | 0.0134 ± 0.0039 |
| UGCACCUACAGCUUGCAUAGUAUUUUGUUA | 0.852 ± 0.083 | 0.0692 ± 0.015 |
| UCCUGGUACAGCUUGACAUAGUAUUUAGUUA | 0.271 ± 0.027 |  |
| UCCUGGAGCAGCUUGCAUAGUAUUUAGUUA | 1.13 ± 0.044 | 0.0692 ± 0.013 |
| UCGACCUUCAGCUUGGAUAGUAUUUAGUUA | 1.49 ± 0.05 | 0.0525 ± 0.0074 |
| UCGACCUACGCUUGCAUAGUAUUUAGUUA | 1.45 ± 0.052 | 0.0463 ± 0.0093 |
| UCCUGGAACAGCUUGCAUAUAUUUAGUUA | 0.0784 ± 0.011 | 0.0034 ± 0.0028 |
| UCGUGGUACAGCUUGCAUAGUAUUUAGAAA | 0.305 ± 0.029 | 0.00755 ± 0.0023 |
| AGGACCUACAGCUUGCAUACUUUUUAGUUA | 0.0575 ± 0.011 | 0.00783 ± 0.0023 |
| AGGAGCUACAGGUUGCAUAGUAUUUAGUUA | 1.17 ± 0.075 | 0.0502 ± 0.0084 |
| UGGACGUACAGCUUGCAUAGUAUUUAGUUA | 1.26 ± 0.051 | 0.0691 ± 0.012 |
| UCCACCUACAGCAUGCAUAGUAUUUAGAUA | 0.423 ± 0.045 | 0.00605 ± 0.0027 |
| UCGACCUACAGCUUGCGAUAGUAUUUAGUUA | 0.0797 ± 0.02 |  |
| AGGACUUACAGCUUGCAUAGUAUUUAGUUA | 1.39 ± 0.064 | 0.0831 ± 0.012 |
| UCGACCAACUGCUUGCAUAGUAUUUAGUUA | 1.43 ± 0.041 | 0.0724 ± 0.012 |
| UCCUCCUACAGCUUGCAUAGUUAUUAGAAA | 0.0862 ± 0.022 |  |
| UCCUGGAACACCUUGCAUAGUUUUUAGUUA | 0.148 ± 0.023 | 0.0142 ± 0.0044 |
| UGGACCAACAGCUUGCAUAGUAUUUAGUUA | 1.35 ± 0.047 | 0.0769 ± 0.013 |
| UCCUGGAACAGCUUGCACAGUAUUUAGUUA | 1.01 ± 0.035 | 0.0853 ± 0.018 |
| UCCUCCUACAGCUUGCAUAGUAUUUAGUUU [g2:g26:cont:t1U] | 1.29 ± 0.04 | 0.0826 ± 0.02 |
| UCCUGGUACAGCUUGCAUACAAUUUAGUAA | 0.0076 ± 0.0052 |  |
| UCGACCUACAGCUUCAUAGUAUUUAGUUA | 1.14 ± 0.042 | 0.0128 ± 0.0025 |
| UGGACCUACUGCUUGCAUUGUAUUUAGUUA | 0.868 ± 0.041 | 0.0358 ± 0.009 |
| UGGACCAACAGCUUGCAAAGUAUUUAGUUA | 1.38 ± 0.062 | 0.0368 ± 0.0072 |
| UCGACUUACAGCUUGCAUAGUAUUUAGUUA | 1.56 ± 0.045 | 0.0755 ± 0.013 |
| UCCUGGAUCAGCUUGCAUCGUAUUUAGUUA | 0.327 ± 0.02 | 0.032 ± 0.0077 |
| UCCACCUACAGCUUGGAUAGUAUUUUCAAA | 0.0295 ± 0.012 |  |

| Sequence | pre-steady-state target cleavage rate [1] | pre-steady-state target cleavage rate [2] |
| --- | --- | --- |
| UCCUGGAUCAGCAUGCAUAGUAUUUACAAA | 0.156 ± 0.034 |  |
| UCCUGGAAGAGCUUGCAUAGUAUUUACAAA | 0.0945 ± 0.02 |  |
| UCCACCUGCAGCUUGCAUAGUAUUUAGUUA | 1.15 ± 0.13 | 0.0541 ± 0.011 |
| UGGACCUACAGCUAGCAUAGUAUUUAGUAA | 1.08 ± 0.065 | 0.016 ± 0.0033 |
| UCCUGGAACAGCUUGCAUAGUAUCUAGUUA | 0.508 ± 0.045 | 0.0563 ± 0.011 |
| UGGACCUACUAGCUUGCAUAGUAUUUAGUUA | 0.63 ± 0.036 | 0.0509 ± 0.01 |
| UGGACCUACAGCUUGCAUACUAUUUUCAAA | 0.0881 ± 0.021 |  |
| UGGUCCAACAGCUUGCAUAGUAUUUAGUUA | 0.852 ± 0.034 | 0.0715 ± 0.01 |
| UCCUGCUACAGCUUGCAUAGUCAUUUAGUUA | 0.0744 ± 0.02 | 0.00362 ± 0.0031 |
| UCCUGGAACAGCUUGCAUAGUAUUUAAGUUA | 0.549 ± 0.034 | 0.0597 ± 0.014 |
| UCCUGCUACAGCUAGCAUAGUAUUUACAAA | 0.234 ± 0.049 |  |
| UGGACCUACUGCUUGCUUAGUAUUUAGUUA | 1.4 ± 0.081 | 0.0402 ± 0.0083 |
| UCCUGGAACAGGUUGCAUAGUAUUUAGAAA | 0.362 ± 0.043 |  |
| UCCUGGUACAGCUUGCAUAGUAGUUAGUUA | 0.433 ± 0.051 | 0.0224 ± 0.0045 |
| UCGACCUACAGCUACCAUAGUAUUUAGUAA | 0.355 ± 0.037 |  |
| AGGACCAUACAGCUUGCAUAGUAUUUAGUUA | 1.06 ± 0.051 | 0.0829 ± 0.013 |
| UGGACGUACAGCUUGCAUAGUAAUUAGUUA | 0.725 ± 0.048 | 0.0371 ± 0.0089 |
| UCCUGGUAUAGCUUGCAUAGUAUUUAGUUA | 1.02 ± 0.043 | 0.0597 ± 0.012 |
| UCGUCCUACAGCUUGCAAAGUAUUUAGUUA | 1.3 ± 0.032 | 0.0388 ± 0.0068 |
| UCCUGGAUCAGCUAGCAUAGUAUUUUCAAA | 0.0506 ± 0.015 |  |
| UCCUCCUACAGCUUGUCAUAGUAUUUAGUUA | 0.44 ± 0.046 |  |
| UGGACCUACUGCUUGCAUAGUAUUUAGUUA | 1.46 ± 0.073 | 0.0611 ± 0.0097 |
| UGGACCUACAAGCUUGCAUAGUAUUUAGUUA | 1.03 ± 0.058 | 0.0528 ± 0.0098 |
| UGGACCUACACCUUGCAUAGUAUAUAGUUA | 0.523 ± 0.041 | 0.0327 ± 0.007 |
| AGGACCUACAGCUUGCAUAGUAGUUUAGUUA | 0.47 ± 0.036 | 0.0209 ± 0.006 |
| UCCACGAUCAGCUUGCAUAGUAUUUAGUAA | 1.09 ± 0.079 | 0.0387 ± 0.009 |
| UCCUGGUACAGCUAGGAUAGUAUUUAGUUA | 0.611 ± 0.084 | 0.00486 ± 0.002 |

| Sequence | pre-steady-state target cleavage rate [1] | pre-steady-state target cleavage rate [2] |
| --- | --- | --- |
| UCGACCUGACAGCUUGCAUAGUAUUUAGUUA | 1.25 ± 0.057 | 0.0632 ± 0.011 |
| AGGACCUACAGCUUGCAUAGAAUUUUGUUA | 0.501 ± 0.047 | 0.0183 ± 0.0047 |
| UCCUGGAUGUCGAACGUAAGUAUUUAGUAUA | < 0.0001 |  |
| UCCUGGAUCAGCUUUGCAUAGUAUUUAGUUA | 1.05 ± 0.053 | 0.0153 ± 0.004 |
| UCCUGGAUGUCGAACGAUAGUAUUUAGUUUA | < 0.0001 |  |
| UCCUCCAUGAGCUUGCAUAGUAUUUAGUAA | 0.471 ± 0.029 | 0.0262 ± 0.0057 |
| UCCUCCUGCAGCUUGCAUAGUAUUUAGUUA | 1.1 ± 0.053 | 0.0513 ± 0.0088 |
| UCGACCUACAGCUUGGAUAGUAUUUACAAA | 0.179 ± 0.036 |  |
| UCGACCUACAGCUUGGAUAGUAUUUAGAUA | 0.444 ± 0.05 | 0.0181 ± 0.0047 |
| UCCUGGUACUGCAUGCAUAGUAUUUAGUUA | 0.556 ± 0.045 | 0.00786 ± 0.0024 |
| UCCUGGUACAGCUACCAUAGUAUUUAGUUA | 0.366 ± 0.05 |  |
| AGGACCUACAGCUUGCAUAGAUUUUAGAAA | 0.247 ± 0.071 |  |
| UCCUCCUACAGCCUGCAUAGUAUUUAGUUA | 1.18 ± 0.038 | 0.056 ± 0.0094 |
| UCCUGGAUCAGCUUGCAUAGAAUUUACAAA | 0.0559 ± 0.014 |  |
| UGGACCUACAGCUUGCAUAGUAUGUAGUUA | 0.332 ± 0.041 | 0.0171 ± 0.0041 |
| UCCUGGUACAGCUUGCAUAGUUAAUAGAAA | 0.023 ± 0.0089 |  |
| UGGACCUACACCUUGGAUAGUAUUUAGUUA | 0.815 ± 0.069 | 0.0418 ± 0.0063 |
| UCCUGGAUGAGCUUGCUAUGUAUUUAGUUA | 0.00494 ± 0.0027 | 0.00308 ± 0.0029 |
| UGGACCUACAGCUUGCAUAGUAUUUAGUUC [g2:g29:cont:t1C] | 1.14 ± 0.068 | 0.0625 ± 0.012 |
| UCGACCUACAGCUUGCAUAUUAUUUAGUUA | 1.5 ± 0.072 | 0.0515 ± 0.013 |
| UCCUGCUACCGCUUGCAUAGUAUUUAGUUA | 1.1 ± 0.1 | 0.0571 ± 0.011 |
| AGGACCUACAGCUUGCAAUGUAUUUACAAA | 0.0775 ± 0.019 |  |
| UGGACCUACAGCUUACAUAGUAUUUAGUUA | 1.53 ± 0.079 | 0.0508 ± 0.0082 |
| UCCUGGAUGUGCUUGCAUAGUAUUUAUUA | 0.0179 ± 0.0058 |  |
| UCCACCUUGUGCUUGCAUAGUAUUUACAAA | 0.0809 ± 0.013 |  |
| UCGACCUACAGCUUGCAUAGUUAUUACAAA | 0.115 ± 0.035 |  |
